What was measured:
Test in all cases: PBM binding z-score (relative to random genomic background probes); higher = stronger binding; sequences stand for … in GC…GCGATTGACAGCGTAGAATGAAGG
[1] = test system: RARb homodimer (NR concentration 270 nM)
In short: (§1)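 Regression normalization was applied to scanned fluorescence from custom Agilent 4×180K protein-binding microarrays. Before scanning, arrays were incubated 1 h with ligand-free nuclear receptor dimers, and binding was detected with antibodies against each partner (one per run). Binding z-scores use the random background probes as reference.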

[2] = test system: RARg:RXRa (NR concentration 270 nM, RXRa partner concentration 90 nM)
In short: as §1

[3] = test system: RARg homodimer (NR concentration 270 nM)
In short: as §1

[4] = test system: RXRa DBDmut IVT, anti-RXR (DBD mutation: RXRa K156A/R161A, NR concentration 90 nM)
In short: as §1

[5] = test system: RXRa homodimer (NR concentration 180 nM)
In short: as §1

[6] = test system: THRa:RXRa (NR concentration 90 nM, RXRa partner concentration 90 nM)
In short: as §1

[7] = test system: THRa homodimer (NR concentration 90 nM)
In short: as §1

[8] = test system: VDR homodimer (NR concentration 270 nM)
In short: as §1

ATCGAAAGGTCGACTAGGTGAGTATACACCGTTT
PBM binding z-score [1]: 2.66
PBM binding z-score [2]: 4.11
PBM binding z-score [3]: 3.91
PBM binding z-score [4]: 0.992
PBM binding z-score [5]: 4.12
PBM binding z-score [6]: 2.86
PBM binding z-score [7]: 0.0406
PBM binding z-score [8]: 1.09

ATATTTAGGTTAAGGGTCATTCAGGTTGGTTCGC
PBM binding z-score [1]: 4.22
PBM binding z-score [2]: 4.81
PBM binding z-score [3]: 3.84
PBM binding z-score [4]: 2.51
PBM binding z-score [5]: 5.68
PBM binding z-score [6]: 3.95
PBM binding z-score [7]: 3
PBM binding z-score [8]: 5.16

AGAATAAGGTTACCAAAGATCAGGGAAACGCTTG
PBM binding z-score [1]: 1.1
PBM binding z-score [2]: 2.06
PBM binding z-score [3]: 2
PBM binding z-score [4]: 0.391
PBM binding z-score [5]: 2.36
PBM binding z-score [6]: 2.69
PBM binding z-score [7]: 0.914
PBM binding z-score [8]: 0.232

CCTCGGAGGACAACAGGAGGTCAGAGGTGCCAGA
PBM binding z-score [1]: 3.4
PBM binding z-score [2]: 3.47
PBM binding z-score [3]: 3.16
PBM binding z-score [4]: -0.191
PBM binding z-score [5]: 2.1
PBM binding z-score [6]: 2.88
PBM binding z-score [7]: 0.822
PBM binding z-score [8]: 1.13

ATATGTAGGTTAGCTGCGGTCATTCAGACTAGGC
PBM binding z-score [1]: 2.02
PBM binding z-score [2]: 1.43
PBM binding z-score [3]: 1.83
PBM binding z-score [4]: 0.343
PBM binding z-score [5]: 0.968
PBM binding z-score [6]: 4.05
PBM binding z-score [7]: 0.202
PBM binding z-score [8]: 0.904

GTACCAAGGTGAATGGGTCGTTGATGAGTAGGCG
PBM binding z-score [1]: 1.33
PBM binding z-score [2]: 1.28
PBM binding z-score [3]: 0.93
PBM binding z-score [4]: -0.402
PBM binding z-score [5]: 1.08
PBM binding z-score [6]: 1.74
PBM binding z-score [7]: 0.777
PBM binding z-score [8]: 0.187

ATCTCTATGTAAAAGTTCAGTGAATCCCGAGGAT
PBM binding z-score [1]: 2.26
PBM binding z-score [2]: 1.61
PBM binding z-score [3]: 1.8
PBM binding z-score [4]: 1.05
PBM binding z-score [5]: 1.11
PBM binding z-score [6]: 0.505
PBM binding z-score [7]: 0.00559
PBM binding z-score [8]: 1.6

TTTTGTAGATCAAGCAGGTTAAGAAAGCCTGAGT
PBM binding z-score [1]: 0.054
PBM binding z-score [2]: -0.111
PBM binding z-score [3]: -0.119
PBM binding z-score [4]: -0.757
PBM binding z-score [5]: 0.19
PBM binding z-score [6]: 0.502
PBM binding z-score [7]: -0.555
PBM binding z-score [8]: 0.443

TCTTGTAGATCAATAAAGGTTAAGAAAGTGCGCT
PBM binding z-score [1]: 1.87
PBM binding z-score [2]: 1.1
PBM binding z-score [3]: 0.821
PBM binding z-score [4]: 1.1
PBM binding z-score [5]: 1.72
PBM binding z-score [6]: 2.05
PBM binding z-score [7]: -0.219
PBM binding z-score [8]: 0.571

CCTACTGGGCCACGAACGGTCATTGATTCAGTGA
PBM binding z-score [1]: 1.91
PBM binding z-score [2]: 0.72
PBM binding z-score [3]: 1
PBM binding z-score [4]: -0.535
PBM binding z-score [5]: -0.0982
PBM binding z-score [6]: 0.584
PBM binding z-score [7]: -0.505
PBM binding z-score [8]: -0.169

CATAGTTGGTCAGGAGGTCACACACCGGATATGA
PBM binding z-score [1]: 4.18
PBM binding z-score [2]: 5.09
PBM binding z-score [3]: 4.47
PBM binding z-score [4]: 0.639
PBM binding z-score [5]: 4.6
PBM binding z-score [6]: 3.46
PBM binding z-score [7]: 2.32
PBM binding z-score [8]: 3.09

TCTTGGAGATCAAAGGTTAAGAAAGCCGAAGCCT
PBM binding z-score [1]: 1.18
PBM binding z-score [2]: 2.07
PBM binding z-score [3]: 0.819
PBM binding z-score [4]: 0.202
PBM binding z-score [5]: 4.66
PBM binding z-score [6]: 1.4
PBM binding z-score [7]: -0.671
PBM binding z-score [8]: -0.245

TCTGCTAGGTCAGTTGGTCAGCTAACGAGCTGCC
PBM binding z-score [1]: 2.55
PBM binding z-score [2]: 2.58
PBM binding z-score [3]: 3.5
PBM binding z-score [4]: 0.411
PBM binding z-score [5]: 1.02
PBM binding z-score [6]: 1.36
PBM binding z-score [7]: -0.176
PBM binding z-score [8]: -0.401

GCGACTGGGGCATCAGCAGCTTACCATAACTTAA
PBM binding z-score [1]: -0.217
PBM binding z-score [2]: -0.328
PBM binding z-score [3]: -0.193
PBM binding z-score [4]: 0.178
PBM binding z-score [5]: -0.47
PBM binding z-score [6]: -0.225
PBM binding z-score [7]: -0.422
PBM binding z-score [8]: -0.429

TCTTGTAGATCAATACAGGTTAAGAAAGTGCGCT
PBM binding z-score [1]: 0.644
PBM binding z-score [2]: 0.423
PBM binding z-score [3]: 0.26
PBM binding z-score [4]: 1.25
PBM binding z-score [5]: 0.787
PBM binding z-score [6]: 1.46
PBM binding z-score [7]: -0.0772
PBM binding z-score [8]: 0.463

TAGCCTAGGTCATGCGGGCGAGTATAGTGTCGGC
PBM binding z-score [1]: 2.94
PBM binding z-score [2]: 3.64
PBM binding z-score [3]: 3.75
PBM binding z-score [4]: 0.518
PBM binding z-score [5]: 2.68
PBM binding z-score [6]: 2.89
PBM binding z-score [7]: 1.22
PBM binding z-score [8]: 0.494

ATCGAAAGGTCGTGAGGTGAGTATCCAGAAAGGC
PBM binding z-score [1]: 2.99
PBM binding z-score [2]: 4.59
PBM binding z-score [3]: 3.92
PBM binding z-score [4]: 1.15
PBM binding z-score [5]: 5.24
PBM binding z-score [6]: 3.28
PBM binding z-score [7]: 1.55
PBM binding z-score [8]: 0.852

CCTAGCAGGCCAATCTGGGTCAGTCAAGGCTTGA
PBM binding z-score [1]: 1.82
PBM binding z-score [2]: 0.465
PBM binding z-score [3]: 1.02
PBM binding z-score [4]: -0.281
PBM binding z-score [5]: -0.197
PBM binding z-score [6]: 2.97
PBM binding z-score [7]: -0.159
PBM binding z-score [8]: -0.52

ACAGACAGGTGATGAAGGTAACTAAGGCTATCAT
PBM binding z-score [1]: 0.434
PBM binding z-score [2]: 0.422
PBM binding z-score [3]: 0.552
PBM binding z-score [4]: -0.521
PBM binding z-score [5]: 0.185
PBM binding z-score [6]: 1.28
PBM binding z-score [7]: 0.245
PBM binding z-score [8]: -0.317

TCAGACAGGAGAAGGTAACTCAGGTACGCAGTCG
PBM binding z-score [1]: -0.2
PBM binding z-score [2]: 0.286
PBM binding z-score [3]: 0.356
PBM binding z-score [4]: 1.23
PBM binding z-score [5]: 0.47
PBM binding z-score [6]: 0.913
PBM binding z-score [7]: 0.177
PBM binding z-score [8]: -0.0806

ATCTCGAGGTAACCAAGTTCAGTGAATGCCGAAC
PBM binding z-score [1]: 1.62
PBM binding z-score [2]: 0.86
PBM binding z-score [3]: 1.02
PBM binding z-score [4]: 0.865
PBM binding z-score [5]: 0.825
PBM binding z-score [6]: 2.41
PBM binding z-score [7]: 0.867
PBM binding z-score [8]: 3.01

CGTCAAAGTTCAGGGTAACGTAACAGAAAGCAGC
PBM binding z-score [1]: 3.13
PBM binding z-score [2]: 4.04
PBM binding z-score [3]: 4.74
PBM binding z-score [4]: 3.74
PBM binding z-score [5]: 2.91
PBM binding z-score [6]: 2.14
PBM binding z-score [7]: 0.495
PBM binding z-score [8]: 2.51

CAAACTAGGTCAAGAAGTCAAAGTCCGCTTCCCG
PBM binding z-score [1]: 3.2
PBM binding z-score [2]: 4.44
PBM binding z-score [3]: 4.23
PBM binding z-score [4]: 1.32
PBM binding z-score [5]: 2.97
PBM binding z-score [6]: 2.65
PBM binding z-score [7]: 0.74
PBM binding z-score [8]: 0.478

CAAACTAGGTCACAAAGGTCAAAGTCCGTGCGTA
PBM binding z-score [1]: 5.75
PBM binding z-score [2]: 7.55
PBM binding z-score [3]: 8.33
PBM binding z-score [4]: 3.46
PBM binding z-score [5]: 8.41
PBM binding z-score [6]: 4.52
PBM binding z-score [7]: 2.58
PBM binding z-score [8]: 6.7

AGTCAACGTTCAGGACGAGGTAACGTAAAGCACG
PBM binding z-score [1]: -0.0275
PBM binding z-score [2]: 0.297
PBM binding z-score [3]: 0.412
PBM binding z-score [4]: -0.658
PBM binding z-score [5]: 0.0619
PBM binding z-score [6]: 2.08
PBM binding z-score [7]: 1.42
PBM binding z-score [8]: -0.0352

ATATGTAGGTTAACGGGTCATTCAGTTTGCGCAT
PBM binding z-score [1]: 2.84
PBM binding z-score [2]: 3.21
PBM binding z-score [3]: 2.62
PBM binding z-score [4]: 1.46
PBM binding z-score [5]: 3.46
PBM binding z-score [6]: 2.27
PBM binding z-score [7]: 0.71
PBM binding z-score [8]: 2.56

AATACAGGGCCATCGTAGGCCAGAGTACGCACAG
PBM binding z-score [1]: 0.468
PBM binding z-score [2]: 0.421
PBM binding z-score [3]: 0.993
PBM binding z-score [4]: -0.218
PBM binding z-score [5]: 0.0629
PBM binding z-score [6]: 1.44
PBM binding z-score [7]: -0.588
PBM binding z-score [8]: 0.487

CCGACTGGGGCAAACGTTACCATACTCAGTACGA
PBM binding z-score [1]: 0.0694
PBM binding z-score [2]: 0.309
PBM binding z-score [3]: 0.456
PBM binding z-score [4]: 0.618
PBM binding z-score [5]: 0.251
PBM binding z-score [6]: -0.227
PBM binding z-score [7]: -0.206
PBM binding z-score [8]: -0.371

— the supplement of paper PMC6555819
